{"source": "the supplement of paper PMC8728848", "binders": {"B1": {"name": "PX9937D-bvu-500-26-500 (Bacteroides vulgatus) (protein)", "chain": "DPVSDITDLNYWKTPEQFDSFVFGLHSRFRSHSWNMFLLGEARSDVFGGIPFGGEATQGMERFPYNTLNAENPGISGFGDLYQNINQMNLFISRTLHTDVLTESARNYYLGQVYGLRAYYMYQLYRSWGDVVFTEEPSLGFEVGKLAKAATPAAEIFEQVKKDIESSLSYFGSDYTIKEKKSLWSKAATLMLKADVYLWSAHRDGGEGDARTAKNALVDIQNNISRSNLDLMDTYQGVFAYDNKGNKEIIFTIHNELFEYNLWNGNNDLFPQADYLGKFYNADGTLINTSVENNFGIMRLMVKLENFKKFLPGDTRRDVTLKDVYNKVENGKLELVGVYPHKYWGVMNGSTRVRCDDYPIYRYSDLLLMLAEAKVLLGEDPATEINRVRRRAFGDAYDASTVGFPNQEVDKRPADAVLQERLFEFMLEGKRWYDLRRFGDSYVLDYTPAEPARLLWPINQGALTNNPLLKQTVGY"}}, "assay_in_all_cases": "glycan array binding signal (z-score within array); higher = stronger binding", "conditions_in_all_cases": "glycan notation: IUPAC condensed, linker removed", "key": {"[1]": {"biological_target": "Fuc(a1-2)Gal(b1-3)GlcNAc", "method_in_brief": "(§1)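 The binding signal is a Z-score computed within each array. Data were drawn from 3228 arrays in the Consortium for Functional Glycomics database, restricted to those with a known protein sequence. Scores were averaged over arrays of the same protein sequence at different concentrations or buffers, and over linkers, and negative values can be taken as non-binding.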"}, "[2]": {"biological_target": "Fuc(a1-2)Gal(b1-3)GlcNAc(b1-3)Gal(b1-4)Glc", "method_in_brief": "as §1"}, "[3]": {"biological_target": "Fuc(a1-2)Gal(b1-4)Glc", "method_in_brief": "as §1"}, "[4]": {"biological_target": "Fuc(a1-2)Gal(b1-4)GlcNAc(b1-2)Man(a1-3)[Fuc(a1-2)Gal(b1-4)GlcNAc(b1-2)Man(a1-6)]Man(b1-4)GlcNAc(b1-4)[Fuc(a1-6)]GlcNAc", "method_in_brief": "as §1"}, "[5]": {"biological_target": "Fuc(a1-2)Gal(b1-4)GlcNAc(b1-2)[Fuc(a1-2)Gal(b1-4)GlcNAc(b1-4)]Man(a1-3)[Fuc(a1-2)Gal(b1-4)GlcNAc(b1-2)Man(a1-6)]Man(b1-4)GlcNAc(b1-4)GlcNAc", "method_in_brief": "as §1"}, "[6]": {"biological_target": "Fuc(a1-2)Gal(b1-4)GlcNAc(b1-3)[Fuc(a1-3)[Gal(b1-4)]GlcNAc(b1-6)]Gal(b1-4)Glc", "method_in_brief": "as §1"}, "[7]": {"biological_target": "Fuc(a1-2)Gal(b1-4)[Fuc(a1-3)]GlcNAc(b1-2)Man(a1-3)[Fuc(a1-2)Gal(b1-4)[Fuc(a1-3)]GlcNAc(b1-2)Man(a1-6)]Man(b1-4)GlcNAc(b1-4)[Fuc(a1-6)]GlcNAc", "method_in_brief": "as §1"}, "[8]": {"biological_target": "Fuc(a1-2)[Gal(a1-3)]Gal(b1-3)GlcNAc(b1-3)GalNAc", "method_in_brief": "as §1"}, "[9]": {"biological_target": "Fuc(a1-2)[Gal(a1-3)]Gal(b1-4)[Fuc(a1-3)]GlcNAc", "method_in_brief": "as §1"}, "[10]": {"biological_target": "Fuc(a1-2)[GalNAc(a1-4)]Gal(b1-4)GlcNAc", "method_in_brief": "as §1"}, "[11]": {"biological_target": "Fuc(a1-3)[Gal(b1-4)]GlcNAc(b1-2)Man(a1-3)[Fuc(a1-3)[Gal(b1-4)]GlcNAc(b1-2)Man(a1-6)]Man(b1-4)GlcNAc(b1-4)GlcNAc", "method_in_brief": "as §1"}, "[12]": {"biological_target": "Fuc(a1-3)[Gal(b1-4)]GlcNAc(b1-3)GalNAc", "method_in_brief": "as §1"}, "[13]": {"biological_target": "Fuc(a1-3)[Gal3S(b1-4)]GlcNAc6S", "method_in_brief": "as §1"}, "[14]": {"biological_target": "Gal(a1-3)Gal(b1-3)GlcNAc(b1-2)Man", "method_in_brief": "as §1"}, "[15]": {"biological_target": "Gal(a1-3)Gal(b1-4)GlcNAc(b1-3)GalNAc", "method_in_brief": "as §1"}, "[16]": {"biological_target": "Gal(a1-3)[Gal(a1-4)]Gal(b1-4)GlcNAc", "method_in_brief": "as §1"}, "[17]": {"biological_target": "Gal(a1-4)Gal(b1-4)GlcNAc(b1-2)Man(a1-3)[Gal(a1-4)Gal(b1-4)GlcNAc(b1-2)Man(a1-6)]Man(b1-4)GlcNAc(b1-4)GlcNAc", "method_in_brief": "as §1"}, "[18]": {"biological_target": "Gal(b1-3)Gal(b1-4)GlcNAc", "method_in_brief": "as §1"}, "[19]": {"biological_target": "Gal(b1-3)GlcNAc(b1-2)Man(a1-3)[Gal(b1-3)GlcNAc(b1-2)Man(a1-6)]Man(b1-4)GlcNAc(b1-4)GlcNAc", "method_in_brief": "as §1"}, "[20]": {"biological_target": "Gal(b1-3)[Fuc(a1-4)]GlcNAc(b1-3)Gal(b1-4)[Fuc(a1-3)]GlcNAc", "method_in_brief": "as §1"}, "[21]": {"biological_target": "Gal(b1-4)GalNAc(b1-3)[Fuc(a1-2)]Gal(b1-4)GlcNAc", "method_in_brief": "as §1"}, "[22]": {"biological_target": "Gal(b1-4)GlcNAc(b1-2)[Gal(b1-4)GlcNAc(b1-6)]Man(a1-6)[GlcNAc(b1-4)][Gal(b1-4)GlcNAc(b1-2)[Gal(b1-4)GlcNAc(b1-4)]Man(a1-3)]Man(b1-4)GlcNAc(b1-4)[Fuc(a1-6)]GlcNAc", "method_in_brief": "as §1"}, "[23]": {"biological_target": "Gal(b1-4)GlcNAc(b1-3)Gal(b1-4)GlcNAc(b1-3)Gal(b1-4)GlcNAc(b1-3)Gal(b1-4)GlcNAc(b1-3)Gal(b1-4)GlcNAc(b1-3)Gal(b1-4)GlcNAc(b1-2)Man(a1-3)[Gal(b1-4)GlcNAc(b1-3)Gal(b1-4)GlcNAc(b1-3)Gal(b1-4)GlcNAc(b1-3)Gal(b1-4)GlcNAc(b1-3)Gal(b1-4)GlcNAc(b1-3)Gal(b1-4)GlcNAc(b1-2)Man(a1-6)]Man(b1-4)GlcNAc(b1-4)GlcNAc", "method_in_brief": "as §1"}, "[24]": {"biological_target": "Gal3S(b1-4)[Fuc(a1-3)]Glc6S", "method_in_brief": "as §1"}, "[25]": {"biological_target": "Gal3S6S(b1-4)GlcNAc6S", "method_in_brief": "as §1"}, "[26]": {"biological_target": "Gal6S(b1-3)GlcNAc", "method_in_brief": "as §1"}, "[27]": {"biological_target": "GalNAc(b1-3)GalNAc", "method_in_brief": "as §1"}}, "note": "Many of the other results were omitted from the sample, so the strongest signals are more common in it than they were.", "data": [{"binder": "B1", "values": [{"measurement": "glycan array binding signal (z-score)", "setting": "[1]", "result": -0.32}, {"measurement": "glycan array binding signal (z-score)", "setting": "[2]", "result": -0.541}, {"measurement": "glycan array binding signal (z-score)", "setting": "[3]", "result": -0.401}, {"measurement": "glycan array binding signal (z-score)", "setting": "[4]", "result": 2.63}, {"measurement": "glycan array binding signal (z-score)", "setting": "[5]", "result": 0.277}, {"measurement": "glycan array binding signal (z-score)", "setting": "[6]", "result": -0.243}, {"measurement": "glycan array binding signal (z-score)", "setting": "[7]", "result": 5.16}, {"measurement": "glycan array binding signal (z-score)", "setting": "[8]", "result": -0.226}, {"measurement": "glycan array binding signal (z-score)", "setting": "[9]", "result": -0.096}, {"measurement": "glycan array binding signal (z-score)", "setting": "[10]", "result": 1.69}, {"measurement": "glycan array binding signal (z-score)", "setting": "[11]", "result": 6.27}, {"measurement": "glycan array binding signal (z-score)", "setting": "[12]", "result": -0.063}, {"measurement": "glycan array binding signal (z-score)", "setting": "[13]", "result": 0.002}, {"measurement": "glycan array binding signal (z-score)", "setting": "[14]", "result": 4.49}, {"measurement": "glycan array binding signal (z-score)", "setting": "[15]", "result": -0.404}, {"measurement": "glycan array binding signal (z-score)", "setting": "[16]", "result": 2.38}, {"measurement": "glycan array binding signal (z-score)", "setting": "[17]", "result": 9.96}, {"measurement": "glycan array binding signal (z-score)", "setting": "[18]", "result": -0.412}, {"measurement": "glycan array binding signal (z-score)", "setting": "[19]", "result": 4.38}, {"measurement": "glycan array binding signal (z-score)", "setting": "[20]", "result": -0.383}, {"measurement": "glycan array binding signal (z-score)", "setting": "[21]", "result": -0.3}, {"measurement": "glycan array binding signal (z-score)", "setting": "[22]", "result": 5.5}, {"measurement": "glycan array binding signal (z-score)", "setting": "[23]", "result": 2.58}, {"measurement": "glycan array binding signal (z-score)", "setting": "[24]", "result": 0.78}, {"measurement": "glycan array binding signal (z-score)", "setting": "[25]", "result": 0.182}, {"measurement": "glycan array binding signal (z-score)", "setting": "[26]", "result": 1.2}, {"measurement": "glycan array binding signal (z-score)", "setting": "[27]", "result": -0.663}]}]}
